Rab9 prom act = Rab9 promoter activation; Huh7 Rab9 promoter-luciferase reporter, luminescence, 24 h; AID 485297; Potency, µM (highest dose often 9.22 µM), without a hit: at the highest dose activation, negative = inhibition, usual class: activators; 320,000 tested, 2.8% active; also: % of control where 0% means no effect; nearly all actives have a fitted effect of over 60% in size
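Huh7 cells stably carrying Rab9 promoter–luciferase reporter, plated 1500 cells/well, compound added after 2 h and incubated 24 h at 37 °C; luciferase luminescence then read after 10 min with detection reagent.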
NPC1 promoter act = NPC1 promoter activation. 320,000 tested, 2.4% active. Potency, µM (doses to about 9.22 µM), for inactives: top-dose activation, hits mostly activators. Huh7 NPC1 promoter luciferase reporter, 24 h. AID 485313; also: % of control where 0% means no effect; nearly all actives have a fitted effect of over 60% in size
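Luminescence read-out of NPC1 promoter-driven luciferase in stably transfected Huh7 cells; compounds delivered in DMSO and left 24 h at 37C, 5% CO2, qHTS titration format.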
FLuc modulator = counter-screen for miR-21 project: firefly luciferase inhibitors or activators | Potency, µM (top dose mostly 57.5 µM), for the others: at the highest dose activity change, negative = inhibition, most hits filed as inhibitors | purified FLuc, Km substrates, luminescence inhibition | 360,000 tested, 6.9% active;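 also: plate controls were vehicle for no effect and reference inhibitor for full effect; nearly all actives have a fitted effect of over 55% in size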
Target sequence (P08659 whole entry, looked up): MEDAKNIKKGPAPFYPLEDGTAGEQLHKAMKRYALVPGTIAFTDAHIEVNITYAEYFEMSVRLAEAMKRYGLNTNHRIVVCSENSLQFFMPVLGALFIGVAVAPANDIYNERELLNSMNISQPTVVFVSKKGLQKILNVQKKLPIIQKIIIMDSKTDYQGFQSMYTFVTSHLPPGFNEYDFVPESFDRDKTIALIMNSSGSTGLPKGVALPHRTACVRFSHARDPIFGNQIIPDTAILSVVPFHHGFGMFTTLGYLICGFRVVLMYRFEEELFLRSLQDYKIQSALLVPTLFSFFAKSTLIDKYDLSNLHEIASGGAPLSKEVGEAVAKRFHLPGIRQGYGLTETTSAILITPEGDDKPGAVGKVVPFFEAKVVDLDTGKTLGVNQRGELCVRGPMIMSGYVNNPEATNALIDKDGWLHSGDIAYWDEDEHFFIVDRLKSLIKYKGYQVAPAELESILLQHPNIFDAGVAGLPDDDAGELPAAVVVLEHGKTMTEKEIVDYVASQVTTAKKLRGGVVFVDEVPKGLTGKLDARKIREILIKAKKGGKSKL
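Purified P. pyralis luciferase (10nM final) with 10uM D-luciferin and 10uM ATP (Km levels) in 50mM Tris acetate pH 7.5, 10mM Mg acetate, 0.01% Tween-20, 0.05% BSA; qHTS 6-point titration, ~60 µM downward; luminescence read.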
ELG1 genotox = induces genotoxicity in HEK293T cells with luciferase-tagged ELG1. HEK293T ELG1-luciferase reporter, luminescence, 16 h. Potency, µM (top dose mostly 46 µM), for inactives: at the top dose activity change, positive = activation, hits mostly activators. 330,000 tested, 1.3% active; also: % of control where 0% means no effect; nearly all actives have a fitted effect of over 60% in size
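HEK293T cells expressing luciferase-tagged ELG1 were treated with compound or DMSO for 16 hr at 37°C. Luciferase activity was then read after 30 min with ONE-Glo at room temperature; rising signal flags genetic stress.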
ELG1 repair inh = blocks ELG1-dependent DNA repair in HEK293T cells. Potency, µM (highest dose often 46.1 µM), without a hit: at the top dose activity change, negative = inhibition, hits mostly inhibitors. HEK293T ELG1-luciferase reporter, luminescence, 16 h; DNA damage induced by 5-fluorouridine. AID 504467. 330,000 tested, 2.3% active; also: % is scaled to controls: 0 for no effect and ±100 for the full control effect; nearly all actives have a fitted effect of over 55% in size
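Reporter activity after DNA damage by 5-fluorouridine is monitored. Compound-treated cells incubate 16 hr at 37 °C, then ONE-Glo is added for 30 min before luminescence reading.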
SMN2 splice up = enhancers of SMN2 splice variant expression | HEK293 SMN2-luciferase splicing reporter, luminescence, 30-36 h | Potency, µM (titrated, usually from 46.1 µM), inactives show at the top dose activity change, positive = activation, actives largely listed as activators | 210,000 tested, 2.8% active; also: % of control where 0% means no effect; nearly all actives have a fitted effect of over 55% in size
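HEK293 cells carry an SMN2 minigene-luciferase reporter in which exon 7 inclusion puts luciferase in frame. Cells were seeded at 2000 cells/well, attached for 10-12 hours, then exposed to compounds for 30-36 hours at 37C before ONE-Glo luminescence.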
* marks the source's active call; other numbers are inactive results; ? = inconclusive; nt = no result shown. Rows were chosen to be rich in hits. Some 9.2% of all compounds tested hit in one or more screens of this group. Calls follow the shape of the dose curve; as a rule, active = well fitted curve in the direction sought with a large enough effect; inconclusive = small, poorly fitted or top-dose-only effect, or another doubt; inactive = no such curve, though single readings can be large; an effect the other way counts as inactive or inconclusive. Potency is read from the fitted curve at half-maximal effect.

SMILES	Rab9 prom act	NPC1 promoter act	FLuc modulator	ELG1 genotox	ELG1 repair inh	SMN2 splice up
Cc1ccc(-c2cc(C(=O)Nc3nccs3)c3ccccc3n2)c(C)c1	-2.7%	-2.8%	-6.5%	-4.3%	13µM*	-43.4%
CC(=O)c1ccc(OCCCOc2cccc3cccnc23)cc1	-1.7%	-9.3%	-12.4%	-6.8%	13.3%	nt
COC(=O)c1nn(-c2ccccc2)nc1-c1nn(-c2ccccc2)nc1C(=O)OC	5.7%	9.1%	2.39µM*	?	0.3%	3.6%
O=C(Nc1ccccc1Cl)N1CCN(c2ccc3nnc(-c4ccc(F)cc4)n3n2)CC1	3.0%	-4.4%	2.5%	-6.8%	20.6µM*	-12.3%
O=C(CSc1nnc(-c2ccccc2F)n1C1CCCCC1)Nc1cc(C(=O)O)ccc1Cl	nt	nt	nt	0.1%	-2.0%	nt
CC1=C(C(N)=O)C(c2ccc(C(C)C)cc2)n2nc(SCc3ccccc3)nc2N1 (stereo unspecified)	nt	nt	-1.9%	nt	nt	-0.1%
N#Cc1ccc(/C=C/C(=O)c2ccccc2)cc1	5.3%	18.0%	5.36µM*	?	?	nt
Cc1ccc(CNC(=O)Cn2c(=O)n(-c3cccc(Cl)c3)c(=O)c3sc4ccccc4c32)cc1	nt	nt	1.7%	nt	nt	-2.6%
N/C(=N\OC(=O)c1ccc(Cl)c([N+](=O)[O-])c1)c1ccccc1	27.9%	-4.8%	12µM*	12.9%	?	nt
CCOC(=O)c1ccc(NC(=O)c2cccc(C)c2[N+](=O)[O-])cc1	0.8%	10.2%	?	2.9%	8.1%	nt
Cc1cc2nc(CS)[nH]c2cc1C	12.0%	7.7%	4.78µM*	4.2%	20.8%	nt
Cc1ccc(C(=O)CNc2ccccc2)cc1	24.0%	18.9%	9.53µM*	?	?	nt
COc1ccc(C(=O)NNC(=O)c2ccccn2)cc1	0.316µM*	0.316µM*	0.0849µM*	0.146µM*	?	2.51µM*
Cc1ccc(OCC(=O)N2CC(C)CC(C)C2)c([N+](=O)[O-])n1 (stereo unspecified)	nt	nt	nt	2.6%	-0.6%	nt
O=C(/C=C/Nc1ccc(Br)cc1F)c1ccco1	0.708µM*	1.12µM*	0.239µM*	0.326µM*	?	1.12µM*
O=C(CSc1nnnn1C1CCCCC1)Nc1cccc(NC(=O)c2ccco2)c1	-8.7%	-0.6%	16.9µM*	-2.8%	?	-0.5%
COc1cc(/C=N/NC(=O)CC2(C)OCCCO2)ccc1OCc1ccccc1	0.1%	-0.6%	?	3.7%	?	28.7%
COc1ccccc1C(=O)Nc1nc2ccccc2[nH]1	-43.8%	?	0.019µM*	?	?	nt
Cn1c(NC(=O)/C=C/c2ccco2)cc(=O)n(C)c1=O	26.1%	15.0%	?	7.9%	?	-3.2%
CCn1c(N2CCN(S(=O)(=O)c3ccc(Cl)cc3)CC2)nc2ccccc21	-4.9%	-9.9%	-0.2%	-16.4%	14.6µM*	-43.3%
Cc1nn(-c2ccccc2)c(C)c1/C=N/NC(=O)c1ccccc1NS(=O)(=O)c1cccs1	1.7%	-0.5%	10.7µM*	2.1%	1.7%	15.1%
Cc1cccc(-c2noc(CN(C(=O)COc3ccc(C(C)C)cc3)C(C)C)n2)c1	nt	nt	-0.6%	nt	nt	-17.4%
COc1cc(/C=C/c2ccc3cccc([N+](=O)[O-])c3n2)ccc1OCC(=O)O	1.7%	0.6%	1.9µM*	-0.5%	15.0%	5.7%
Cc1ccc(C(=O)Nc2cnc3ccccc3c2)cc1	?	?	0.0757µM*	?	?	nt
Cc1ccc(CSc2nnc(-c3cccnc3)o2)cc1	3.6%	1.1%	-14.3%	?	?	-16.0%
N/C(=N\OC(=O)c1cccc2ccccc12)c1ccc(Br)cc1	13.5%	14.8%	?	-11.6%	?	?
CC(=O)Nc1ccc(OCC(O)Cn2c(C)nc3ccccc32)cc1 (stereo unspecified)	-4.7%	13.7%	0.2%	-6.0%	13.0%	-48.2%

Screening data from PubChem BioAssay.
